# “And” between values parts separate entries of the source, which are not always exact repeats. Equal entries are not always repeated. The full ranking holds about 2,900 compounds; the median of “NF-kB SEAP reporter activity, fold change vs agonist alone” is about 0.99, and the highest 2% start at about 2.6. Only a selection was taken, and the highest values are over-represented in it overall.
# Legend:
# [1] = tested on: RAW-Dual; assay: NF-kB SEAP reporter activity, fold change vs agonist alone; cytotoxicity flag (confluency mask): cytotoxic (confluency <70% of control); higher = enhanced NF-kB activity
# Outline: (§1)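 RAW-Dual macrophages were seeded in DMEM at 50,000 cells/well in 384-well plates, given 50 nL of library stock by pin tool, and given a PRR agonist 1 h later. Plates were held at 37 °C, 5% CO2 for 20 hours, after which supernatant was read for IRF by QuantiLuc luminescence and for NF-κB by QuantiBlue absorbance at 620 nm. Reporter activity is expressed as fold change over wells that received agonist alone. A well was called cytotoxic when IncuCyte confluency fell below 70% of agonist controls in both mask sets.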
# [2] = tested on: RAW-Dual; assay: NF-kB SEAP reporter activity, fold change vs agonist alone; higher = enhanced NF-kB activity; conditions: library stock concentration (final ~1000-fold dilution): 10 mM
# Outline: as §1
# [3] = tested on: RAW-Dual; assay: NF-kB SEAP reporter activity, fold change vs agonist alone; cytotoxicity flag (confluency mask): not cytotoxic; higher = enhanced NF-kB activity
# Outline: as §1
# [4] = agonist: ODN 1826 (TLR9) 0.5 ug/mL
# [5] = agonist: Pam2CSK4 (TLR2/6) 0.1 ug/mL
# [6] = agonist: Pam3CSK4 (TLR2/1) 0.1 ug/mL
# [7] = cytotoxicity flag (confluency mask): not cytotoxic, agonist: Imiquimod (TLR7) […]
# [8] = cytotoxicity flag (confluency mask): not cytotoxic, agonist: MPLA (TLR4) […]
structure (smiles),measurement,setting,value
O=C(Nc1cc(C(F)(F)F)ccc1C(F)(F)F)c1cc(Br)ccc1O (library stock concentration (final ~1000-fold dilution): 10 mM),NF-kB SEAP reporter activity,[1]; agonist: LPS (TLR4) 0.1 ug/mL,2.68
same,NF-kB SEAP reporter activity,[1]; [4],1.82
same,NF-kB SEAP reporter activity,[1]; [5],0.573
same,NF-kB SEAP reporter activity,[1]; [6],0.839
Cl.NCCOc1ccc(Cl)cc1C(=O)Nc1ccc([N+](=O)[O-])cc1Cl,NF-kB SEAP reporter activity,[2]; [7],1.31
same,NF-kB SEAP reporter activity,[2]; [8],0.949
Cc1oncc1C(=O)Nc1ccc(C(F)(F)F)cc1 (library stock concentration (final ~1000-fold dilution): 10 mM),NF-kB SEAP reporter activity,[3]; agonist: LPS (TLR4) 0.1 ug/mL,0.926
same,NF-kB SEAP reporter activity,[3]; [4],1.24
same,NF-kB SEAP reporter activity,[3]; [5],0.908
same,NF-kB SEAP reporter activity,[3]; [6],1.07
CC(ONC(=O)c1cc(C(F)(F)F)cc(C(F)(F)F)c1)C(=O)Nc1ccc(Cl)cc1 (centres undefined) (library stock concentration (final ~1000-fold dilution): 10 mM),NF-kB SEAP reporter activity,[3]; agonist: LPS (TLR4) 0.1 ug/mL,1.45
same,NF-kB SEAP reporter activity,[3]; [4],0.913
same,NF-kB SEAP reporter activity,[3]; [5],0.239
same,NF-kB SEAP reporter activity,[3]; [6],0.6
CC(ONC(=O)c1cc(C(F)(F)F)cc(C(F)(F)F)c1)C(=O)Nc1ccc(Cl)cc1 (centres undefined),NF-kB SEAP reporter activity,[2]; [7],0.98
same,NF-kB SEAP reporter activity,[2]; [8],1.4
O=C(Nc1ccncc1)c1cc([N+](=O)[O-])ccc1Cl,NF-kB SEAP reporter activity,[2]; [7],0.837
same,NF-kB SEAP reporter activity,[2]; [8],0.684
Cc1oncc1C(=O)Nc1ccc(C(F)(F)F)cc1,NF-kB SEAP reporter activity,[2]; [7],1.24
same,NF-kB SEAP reporter activity,[2]; [8],1.15
O=C(Nc1cc(C(F)(F)F)cc(C(F)(F)F)c1)c1cc(Cl)ccc1O (library stock concentration (final ~1000-fold dilution): 10 mM),NF-kB SEAP reporter activity,[1]; agonist: LPS (TLR4) 0.1 ug/mL,4.53 and 3.94
same,NF-kB SEAP reporter activity,[1]; [4],1.84 and 1.74
same,NF-kB SEAP reporter activity,[1]; [5],1.25 and 1.03
same,NF-kB SEAP reporter activity,[1]; [6],1.99 and 1.13
Cl.Nc1ccc(Cl)cc1C(=O)C(F)(F)F (library stock concentration (final ~1000-fold dilution): 10 mM),NF-kB SEAP reporter activity,[3]; agonist: LPS (TLR4) 0.1 ug/mL,1.2
same,NF-kB SEAP reporter activity,[3]; [4],1.04
same,NF-kB SEAP reporter activity,[3]; [5],1.01
same,NF-kB SEAP reporter activity,[3]; [6],0.971
Cl.NCCOc1ccc(Cl)cc1C(=O)Nc1ccc([N+](=O)[O-])cc1Cl (library stock concentration (final ~1000-fold dilution): 10 mM),NF-kB SEAP reporter activity,[3]; agonist: LPS (TLR4) 0.1 ug/mL,1.29
same,NF-kB SEAP reporter activity,[3]; [4],0.59
same,NF-kB SEAP reporter activity,[3]; [5],0.918
same,NF-kB SEAP reporter activity,[3]; [6],0.91
O=C(Nc1cc(C(F)(F)F)ccc1C(F)(F)F)c1cc(Br)ccc1O,NF-kB SEAP reporter activity,"[2]; cytotoxicity flag (confluency mask): cytotoxic (confluency <70% of control), agonist: Imiquimod (TLR7) […]",0.255
same,NF-kB SEAP reporter activity,"[2]; cytotoxicity flag (confluency mask): cytotoxic (confluency <70% of control), agonist: MPLA (TLR4) […]",2.3
Cl.Nc1ccc(Cl)cc1C(=O)C(F)(F)F,NF-kB SEAP reporter activity,[2]; [8],1.24
O=C(Nc1ccc([N+](=O)[O-])cc1Cl)c1cc(Cl)ccc1O,NF-kB SEAP reporter activity,[2]; [7],1
same,NF-kB SEAP reporter activity,[2]; [8],1.05
O=C(Nc1cc(C(F)(F)F)ccc1N1CCCCC1)c1ccncc1,NF-kB SEAP reporter activity,[2]; [7],0.957
same,NF-kB SEAP reporter activity,[2]; [8],1.01

# Source: the supplement of paper PMC10037445
